Measured values: PubChem BioAssay AID1159580 (chemical genetic matrix, 2015)
Several values for one entry are separate records, joined by “and”; a condition that tells them apart may be missing. Equal entries are not always repeated. The whole screen tested about 5,500 compounds, of which about 2,000 (36%) were called active. Roughly 18% stayed inconclusive and do not appear here. Rule as the data show it: active = normalized growth mostly below about 0.91 (no sharp cut-off); inconclusive = no clear call, values can overlap the other calls; inactive = mostly above about 0.92. The list shows a part of the results.

Experiment: chemical genetic growth profiling, strain panel (AID 1159580);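 also: tested at 20 µM; growth read once vehicle control cultures reached saturation at 30 °C; 1 = growth at the plate median or of vehicle wells; lower values mean less growth of the strain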
Settings: S. cerevisiae deletion strains, growth OD

Measured: normalized growth

COc1ccc2c(c1)OCC(Cc1ccc(OC)c(OC(C)=O)c1)C2=O (configuration not stated)
inactive: locus YAL013W, strain DEP1, active compounds read low 0.979 | locus YAL021C, strain ccr4, active compounds read low 0.974 | locus YAL026C, strain drs2, active compounds read low 0.967 | locus YAL030W, strain snc1, active compounds read low 0.973 | locus YBL061C, strain skt5, active compounds read low 0.967 | locus YBR009C, strain hhf1, active compounds read low 0.983 | locus YBR021W, strain FUR4, active compounds read low 0.883 | locus YBR023C, strain chs3, active compounds read low 0.965 | locus YBR171W, strain sec66, active compounds read low 0.962 | locus YBR229C, strain ROT2, active compounds read low 0.996 | locus YBR231C, strain swc5, active compounds read low 0.969 | locus YBR279W, strain paf1, active compounds read low 0.973 | locus YCL011C, strain gbp2, active compounds read low 0.985 | locus YCL016C, strain dcc1, active compounds read low 0.985 | locus YCL029C, strain bik1, active compounds read low 1.01 | locus YCL061C, strain MRC1, active compounds read low 0.976 | locus YCL069W, strain vba3, active compounds read low 0.982 | locus YCR088W, strain abp1, active compounds read low 0.984 | locus YDL005C, strain med2, active compounds read low 0.963 | locus YDL035C, strain GPR1, active compounds read low 0.99 | locus YDL040C, strain nat1, active compounds read low 0.96 | locus YDL074C, strain BRE1, active compounds read low 1.01 | locus YDL101C, strain DUN1, active compounds read low 0.988 | locus YDL134C, strain PPH21, active compounds read low 0.952 | locus YDL185W, strain tfp1, active compounds read low 1.02 | locus YDL192W, strain arf1, active compounds read low 1 | locus YDR001C, strain nth1, active compounds read low 0.982 | locus YDR069C, strain doa4, active compounds read low 0.958 | locus YDR101C, strain arx1, active compounds read low 0.996 | locus YDR137W, strain rgp1, active compounds read low 0.959 | locus YDR150W, strain NUM1, active compounds read low 0.982 | locus YDR159W, strain sac3, active compounds read low 0.975 | locus YDR162C, strain NBP2, active compounds read low 0.957 | locus YDR195W, strain ref2 1.04 | locus YDR297W, strain sur2, active compounds read low 0.978 | locus YDR318W, strain mcm21, active compounds read low 0.992 | locus YDR334W, strain swr1, active compounds read low 0.973 | locus YDR335W, strain msn5, active compounds read low 0.984 | locus YDR388W, active compounds read low 0.998 | locus YDR392W, strain spt3, active compounds read low 0.781 | locus YDR502C, strain sam2, active compounds read low 0.992 | locus YEL003W, strain gim4, active compounds read low 0.992 | locus YEL037C, strain rad23, active compounds read low 0.978 | locus YEL061C, strain CIN8 (second series), active compounds read low 0.984 | locus YEL061C, strain CIN8, active compounds read low 0.993 | locus YER015W, strain faa2, active compounds read low 0.98 | locus YER016W, strain bim1, active compounds read low 0.977 | locus YER110C, active compounds read low 1.02 | locus YER111C, strain swi4, active compounds read low 0.972 | locus YER155C, strain BEM2 (second series), active compounds read low 0.952 | locus YER155C, strain BEM2, active compounds read low 0.981 | locus YER167W, strain BCK2, active compounds read low 0.993 | locus YFR010W, strain ubp6, active compounds read low 0.969 | locus YGL078C, strain dbp3, active compounds read low 1 | locus YGL086W, strain mad1, active compounds read low 1.01 | locus YGL167C, strain pmr1, active compounds read low 0.957 | locus YGL173C, strain kem1, active compounds read low 0.954 | locus YGL227W, strain vid30, active compounds read low 0.979 | locus YGL240W, strain doc1, active compounds read low 0.99 | locus YGL248W, strain PDE1, active compounds read low 0.99 | locus YGL253W, strain hxk2, active compounds read low 0.93 | locus YGR078C, strain PAC10, active compounds read low 0.977 | locus YGR135W, strain pre9, active compounds read low 1 | locus YGR252W, strain gcn5, active compounds read low 1.01 | locus YHR013C, strain ard1, active compounds read low 0.95 | locus YHR027C, strain rpn1, active compounds read low 0.995 | locus YHR030C, strain SLT2, active compounds read low 1 and 1.05 | locus YHR079C, strain IRE1 (second series), active compounds read low 0.987 | locus YHR079C, strain IRE1, active compounds read low 1.01 | locus YHR094C, strain hxt1, active compounds read low 0.992 | locus YHR129C, strain ARP1, active compounds read low 0.998 | locus YHR142W, strain chs7, active compounds read low 0.965 | locus YHR200W, strain rpn10, active compounds read low 1.01 | locus YIL066C, strain RNR3, active compounds read low 0.982 | locus YIL073C, strain SPO22, active compounds read low 0.996 | locus YIL125W, strain kgd1, active compounds read low 1 | locus YIR030C, strain dcg1, active compounds read low 0.987 | locus YJL092W, strain hpr5, active compounds read low 0.98 | locus YJL095W, strain BCK1 (second series), active compounds read low 0.973 | locus YJL095W, strain BCK1, active compounds read low 0.991 and 1.05 | locus YJL115W, strain asf1, active compounds read low 0.983 | locus YJL129C, strain trk1, active compounds read low 0.945 | locus YJL134W, strain LCB3, active compounds read low 1 | locus YJL154C, strain vps35, active compounds read low 0.98 | locus YJL164C, strain tpk1, active compounds read low 0.97 | locus YJL166W, strain qcr8, active compounds read low 0.961 | locus YJL168C, strain set2, active compounds read low 0.99 | locus YJL187C, strain SWE1 (second series), active compounds read low 0.991 | locus YJL187C, strain SWE1, active compounds read low 0.978 | locus YJR043C, strain POL32, active compounds read low 1.01 | locus YJR066W, strain TOR1, active compounds read low 1 | locus YJR075W, strain HOC1, active compounds read low 0.983 | locus YKL009W, strain mrt4, active compounds read low 0.993 | locus YKL068W, active compounds read low 0.984 | locus YKL085W, strain MDH1 (second series), active compounds read low 0.982 | locus YKL085W, strain MDH1, active compounds read low 0.982 | locus YKL160W, strain elf1, active compounds read low 0.98 | locus YKL190W, strain CNB1, active compounds read low 0.974 | locus YKR001C, strain vps1, active compounds read low 1.01 | locus YKR026C, strain gcn3, active compounds read low 0.971 | locus YKR091W, strain srl3, active compounds read low 0.974 | locus YLL001W, strain dnm1, active compounds read low 0.979 | locus YLL026W, active compounds read low 0.976 | locus YLL041C, strain sdh2, active compounds read low 0.987 | locus YLR027C, strain aat2, active compounds read low 0.97 | locus YLR039C, strain RIC1, active compounds read low 1.04 | locus YLR058C, strain SHM2, active compounds read low 0.995 | locus YLR102C, strain apc9, active compounds read low 1 | locus YLR113W, strain HOG1, active compounds read low 0.95 | locus YLR221C, strain rsa3, active compounds read low 0.943 | locus YLR258W, strain gsy2, active compounds read low 0.963 | locus YLR262C, strain YPT6 (second series), active compounds read low 0.965 | locus YLR262C, strain YPT6, active compounds read low 1 | locus YLR268W, strain sec22, active compounds read low 0.992 | locus YLR320W, strain mms22, active compounds read low 0.933 | locus YLR330W, strain CHS5, active compounds read low 0.997 | locus YLR342W, strain FKS1 (second series), active compounds read low 0.993 | locus YLR342W, strain FKS1, active compounds read low 0.948 | locus YLR357W, strain rsc2, active compounds read low 0.974 | locus YLR370C, strain arc18, active compounds read low 0.981 | locus YLR371W, strain rom2, active compounds read low 1.01 | locus YLR384C, strain iki3, active compounds read low 0.975 | locus YLR418C, strain cdc73, active compounds read low 0.995 | locus YML016C, strain PPZ1, active compounds read low 1 | locus YML032C, strain rad52, active compounds read low 1 | locus YML120C, strain ndi1, active compounds read low 0.982 | locus YML124C, strain tub3, active compounds read low 0.995 | locus YMR058W, strain fet3, active compounds read low 0.965 | locus YMR078C, strain ctf18, active compounds read low 1 | locus YMR125W, strain sto1, active compounds read low 0.985 | locus YMR129W, active compounds read low 0.975 | locus YMR205C, strain PFK2, active compounds read low 0.946 | locus YMR223W, strain ubp8, active compounds read low 1 | locus YMR231W, strain pep5, active compounds read low 0.946 | locus YMR263W, strain SAP30, active compounds read low 0.996 | locus YMR307W, strain GAS1, active compounds read low 0.92 | locus YNL067W, strain RPL9B, active compounds read low 0.981 | locus YNL071W, strain lat1, active compounds read low 0.949 | locus YNL153C, strain GIM3, active compounds read low 0.988 | locus YNL183C, strain NPR1, active compounds read low 0.99 | locus YNL209W, strain ssb2, active compounds read low 0.996 | locus YNL233W, strain BNI4, active compounds read low 0.991 | locus YNL248C, strain rpa49, active compounds read low 0.963 | locus YNL250W, strain rad50, active compounds read low 1.01 | locus YNL271C, strain bni1, active compounds read low 0.989 | locus YNL298W, strain CLA4, active compounds read low 1 | locus YNL307C, strain MCK1, active compounds read low 1 | locus YNL322C, strain KRE1 (second series), active compounds read low 0.979 | locus YNR049C, strain mso1, active compounds read low 0.97 | locus YNR052C, strain pop2, active compounds read low 0.996 | locus YOL012C, strain htz1 1.12 | locus YOL147C, strain pex11, active compounds read low 0.988 | locus YOR001W, strain rrp6, active compounds read low 0.956 | locus YOR061W, strain CKA2, active compounds read low 0.995 | locus YOR069W, strain VPS5, active compounds read low 1 | locus YOR070C, strain gyp1, active compounds read low 1 | locus YOR080W, strain dia2, active compounds read low 0.978 | locus YOR083W, strain WHI5, active compounds read low 0.971 | locus YOR106W, strain vam3, active compounds read low 0.963 | locus YOR136W, strain idh2, active compounds read low 1 | locus YOR144C, strain elg1, active compounds read low 0.996 | locus YOR184W, strain ser1, active compounds read low 0.969 | locus YOR231W, strain MKK1, active compounds read low 1.01 | locus YOR265W, strain rbl2, active compounds read low 0.975 | locus YOR270C, strain vph1, active compounds read low 0.88 | locus YOR290C, strain snf2, active compounds read low 0.974 | locus YOR316C, strain cot1, active compounds read low 1.01 | locus YPL051W, strain arl3, active compounds read low 1 | locus YPL078C, strain atp4, active compounds read low 0.972 | locus YPL106C, strain sse1, active compounds read low 0.982 | locus YPL240C, strain hsp82, active compounds read low 0.971 | locus YPL256C, strain CLN2, active compounds read low 1.04 | locus YPR119W, strain clb2, active compounds read low 0.995 | locus YPR141C, strain kar3, active compounds read low 1.01 | locus YPR163C, strain tif3, active compounds read low 1.01 | locus YPR167C, strain met16, active compounds read low 0.994 | strain wtn01, active compounds read low 1.01
